This note sets out measurements from PubChem BioAssay (NCI).

This is part of a sample that, as a whole, favours compounds with a hit. Of some 83,000 tested, about 20% had one in any assay.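 In brief: 96-well plates, 48 h treatment, single concentration, percent growth endpoint.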 A number with no mark means an inactive call. Calls of active or inactive are those of the source. How the source made its calls: active means growth percent below 10; inactive means the rest.

What all share (assay): NCI-60 one-dose screen, 48 h (100 = growth as untreated, 0 = no growth, -100 = all killed)
Details in all cases: 10 µM

Experiment [1] has as its system NCI-H23 lung.
In experiment [2] the test system is NCI-H226 lung.
Experiment [3] concerns NCI-H322M lung.
For experiment [4], the system named is NCI-H460 lung.
In experiment [5] the test system is HOP-92 NSCLC.
Experiment [6] relates to NCI-H522 lung.
Experiment [7] concerns A549/ATCC NSCLC.
Experiment [8] concerns 786-0 renal.
Experiment [9] relates to COLO 205 colon.
In experiment [10] the test system is HOP-62 NSCLC.

With `CCOc1ccc2ncc(C#Cc3cncc(C(=O)Nc4ccc(CN5CCN(C)CC5)c(C(F)(F)F)c4)c3)n2n1`, the growth in experiment [1] was -70% (active); in experiment [2], -59.1% (active); in experiment [3], -76% (active); in experiment [4], -52.9% (active); in [5], -46.6% (active); in experiment [6], -41.3% (active). For the same molecule, the figures for the growth in [7], in experiment [8] and in experiment [9] were -33.9% (active), -43.8% (active) and -45.8% (active), respectively.

Consider `Cc1ccc(/C=C/C(=O)c2ccc(S(=O)(=O)NCCNc3nc(Nc4ccc(F)cc4)nc(N(C)C)n3)cc2)cc1`, for which the growth is 36.5% in experiment [1]; 48.5% in [3]; 56.2% in experiment [10]; 0.319% (active) in experiment [4]; -18.2% (active) in experiment [5]; 71.3% in experiment [6]. The figures for the growth in experiment [7] and in experiment [8] were 41.3% and -32% (active), respectively.

Regarding `Cc1ccc(-c2nc3ccc(C(=O)N=Nc4c(O)[nH]c5ccc(Br)cc45)cc3[nH]2)cc1`, the growth was -3.58% (active) in experiment [1]; 91.7% in experiment [2]; 77.7% in [3]; 47.8% in experiment [4]; 88.3% in experiment [5]; 25% in experiment [6]. Besides, the growth in [7] was 87.1%; in experiment [8], 36.3%; in experiment [9], 61%.

Regarding `O=C1NC(=NC23CC4CC(CC(C4)C2)C3)N/C1=C\c1ccc2ncsc2c1`, the growth is -10.3% (active) in experiment [1]; -4% (active) in experiment [2]; 4.94% (active) in experiment [3]; 7.74% (active) in [4]; 5.85% (active) in experiment [5]; -7.87% (active) in experiment [6]. Moreover, the growth in experiment [7] was 16.5%; in [8] it was 16.1%; in experiment [9], -29.6% (active).

With `Cc1ccc2nc(COc3ccc(C(=O)NNC(=S)NCCc4ccccc4)cc3)[nH]c2c1`, the growth in [1] was 17.2%; in [2], 47.2%; in experiment [3] it was 51.7%; in experiment [4], 60.4%; in experiment [5], 9.55% (active); in [6] it was 55%. For the same molecule, the figures for the growth in [7], in experiment [8] and in experiment [9] were 104%, 61% and 144%, respectively.

In the case of `O=C(Nc1cccc(-c2cn(-c3ccc4oc(=O)ccc4c3)nn2)c1)Nc1cc(C(F)(F)F)cc(C(F)(F)F)c1`, the growth in experiment [1] is 4.21% (active); in experiment [2], 33.4%; in experiment [3], 34.4%; in experiment [4] it was 27.8%; in experiment [5], -28.1% (active); in experiment [6], 21.8%. Also, the growth in experiment [7] was 21.8%; in [8] it was 29.3%; in experiment [9] it was 44.3%.

As to `COc1cc2c(cc1OC)/C(=C\c1sc(Nc3ccc(O)cc3)nc1O)C(C(=O)O)=N2`, the growth was 47% in [1]; 63.7% in [2]; 53.8% in experiment [3]; 18.2% in experiment [4]; 36.4% in experiment [5]; -18.3% (active) in experiment [6]. For the same molecule, the results for the growth in [7], in experiment [8] and in experiment [9] were 56.4%, 29.1% and -30.7% (active), respectively.

As for `CC(C)(C)c1ccc(NCc2cn(-c3ccc(C(=O)O)cc3)nc2-c2ccc(C#N)cc2)cc1`, the growth in experiment [1] was 8.82% (active); in experiment [2], 31.6%; in [3], 41%; in experiment [4] it was 11.6%; in [5], -3.79% (active); in experiment [6] it was 57.1%. Also, the values for the growth in experiment [7], in experiment [8] and in [9] were 24.3%, 22.8% and 34.8%, respectively.

`Brc1ccc(/C=C/c2n(Cc3ccc4ccccc4c3)c3ccccc3[n+]2Cc2ccc3ccccc3c2)cc1`: the growth was -81.9% (active) in [1]; -85% (active) in experiment [2]; 7.28% (active) in experiment [3]; -66.2% (active) in [4]; -89.5% (active) in experiment [5]; -84.2% (active) in experiment [6]. The results for the growth in experiment [7], in [8] and in experiment [9] were 10.4%, -95.5% (active) and -69.3% (active), respectively.

On to `O=C(Nc1ccccc1)Nc1nc2ccccc2s1`, for which the growth in experiment [1] was 78.5%; in experiment [2] it was 72.1%; in experiment [3] it was 84.4%; in [4], 95.3%; in experiment [5], 77.8%; in experiment [6] it was 72.3%. Besides, the growth in experiment [7] was 89.5%; in experiment [8] it was 102%; in experiment [9], 50.8%.

On to `COc1cnc2c(c1)C(=O)c1c-2n(CCCNCCO)c(=O)c2cc(OC)c(OC)cc12`, for which the growth in experiment [1] was 3.38% (active); in experiment [3], 30.9%; in experiment [10] it was 12.1%; in experiment [4], 10.2%; in [5], 54.4%; in experiment [6], 15.1%. Also, the growth in experiment [7] is 43%; in experiment [8] it was -11.9% (active); in experiment [9], 15.4%.

Regarding `CC(=O)Nc1nc(-c2ccc(N3CCN(C)CC3)c(NS(=O)(=O)c3cccc4c(N(C)C)cccc34)c2)cs1`, the growth in experiment [2] was 75.5%; in [3], 64.7%; in experiment [10] it was 69.7%; in experiment [4] it was 58.9%; in [5] it was 50.6%; in [6], 59.6%. In addition, the growth is 71.3% in experiment [7] and 34.4% in [8].

As to `COc1cccc2nc(Nc3ccc(F)c(NC(=O)c4ccc(CN5CCN(C)CC5)c(C(F)(F)F)c4)c3)ccc12`, the growth was -17.8% (active) in [1]; 32.7% in [3]; -36.4% (active) in experiment [10]; -68.8% (active) in experiment [4]; -22.8% (active) in [5]; -60.9% (active) in [6]. Moreover, the growth is 18.5% in experiment [7], -66.3% (active) in [8] and -78.7% (active) in experiment [9].

Turning to `CN1CCCN(Cc2ccc(C(=O)Nc3cccc(Nc4ccc5cc(O)ccc5n4)c3)cc2C(F)(F)F)CC1`, the growth in experiment [2] is 103%; in experiment [3], 89.1%; in [10], 95.9%; in experiment [4], 27.7%; in experiment [5], 53.3%; in [6] it was 80.3%. The growth is 64.7% in experiment [7] and 8.41% (active) in experiment [8].

In the case of `Cc1cccc2cc(-c3cc(-c4ccccc4)nc(=O)[nH]3)c(Cl)nc12`, the growth in experiment [1] was 88.7%; in experiment [3], 89.9%; in experiment [10] it was 109%; in experiment [4], 80.7%; in experiment [5], 77.1%; in [6], 87.7%. In addition, the growth in experiment [7] was 96.4%; in experiment [8], 91.6%; in experiment [9], 119%.
